High-throughput results as filed in PubChem.
GAA glycogen = qHTS Assay for Inhibitors and Activators of Human alpha-Glucosidase Cleavage of Glycogen. Lysosomal alpha-glucosidase (Homo sapiens), P10253. recombinant GAA, glycogen substrate, Amplex Red glucose oxidase fluorescence. Potency, µM (titrated, usually from 76.4 µM), without a hit: at the highest dose activity change, negative = inhibition, usual class: inhibitors. 0.38% of 300,000 active;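 note: potency is the fitted concentration of half-maximal effect; 0% = full enzyme reaction and -100% = no-enzyme basal signal; the screen sought inhibitors and activators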
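Natural-substrate format: glycogen cleavage by 4 nM human enzyme, glucose read by Amplex Red coupling (Ex 573, Em 610 nm). Normalized to enzyme and no-enzyme controls.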
GLA spleen mod = qHTS Assay for Inhibitors and Activators of Human alpha-Galactosidase From Spleen Homogenate. Alpha-galactosidase A (Homo sapiens), P06280. Potency, µM (top dose mostly 80 µM), without a hit: top-dose activity change, negative = inhibition, actives largely listed as inhibitors. AID 2107, 2009. 0.008% of 240,000 active. human spleen homogenate, 4MU-alpha-Gal fluorescence, 40 min;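 note: potency is the fitted concentration of half-maximal effect; 0% = enzyme with vehicle and -100% = no enzyme basal signal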
Target sequence (P06280 32-429 limits assumed): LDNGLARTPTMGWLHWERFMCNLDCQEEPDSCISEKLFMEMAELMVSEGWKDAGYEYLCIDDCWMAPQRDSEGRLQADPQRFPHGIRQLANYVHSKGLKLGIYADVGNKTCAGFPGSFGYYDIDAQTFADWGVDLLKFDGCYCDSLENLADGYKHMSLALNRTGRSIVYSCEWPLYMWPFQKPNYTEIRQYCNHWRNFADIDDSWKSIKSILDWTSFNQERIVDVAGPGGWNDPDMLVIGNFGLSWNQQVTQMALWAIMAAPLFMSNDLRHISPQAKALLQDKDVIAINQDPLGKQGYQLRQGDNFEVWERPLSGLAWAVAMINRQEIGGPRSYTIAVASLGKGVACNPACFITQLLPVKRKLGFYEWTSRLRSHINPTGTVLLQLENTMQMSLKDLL
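Spleen homogenate 1 ug + cpd (titration) + 4-MU-alpha-D-galactopyranoside 1 mM; 37C 40 min; 50 mM citrate/phosphate pH 5.0, 0.01% Tween-20; stop pH 10; fluorescence 365/440; AC50 via Hill.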
N370S GC mod = qHTS Assay for Inhibitors and Activators of N370S glucocerebrosidase as a Potential Chaperone Treatment of Gaucher Disease; 0.092% of 330,000 active; Potency, µM (highest dose often 59.4 µM), inactives show at the top dose activity change, negative = inhibition, usual class: inhibitors; N370S GC spleen homogenate, 4MU-glucoside fluorescence;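 note: potency is the fitted concentration of half-maximal effect; 0% = full enzyme activity and -100% = no enzyme basal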
aGlu spleen mod = qHTS Assay for Inhibitors and Activators of Human alpha-Glucosidase From Spleen Homogenate | Lysosomal alpha-glucosidase (Homo sapiens), P10253 | human spleen homogenate, 4-MU-alpha-glucoside fluorescence | Potency, µM (top dose mostly 79.9 µM), inactives show at the top dose activity change, negative = inhibition, most hits filed as inhibitors | 0.006% of 240,000 active | AID 2112, 2009;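 note: potency is the fitted concentration of half-maximal effect; 0% = enzyme with vehicle and -100% = no enzyme basal signal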
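Enzyme source: human spleen homogenate, 1 ug/well. Buffer 50 mM citric acid/K phosphate pH 5.0, 0.01% Tween-20. 4-MU-alpha-glucoside 1 mM; 37 C x 40 min; NaOH/glycine stop; fluorescence.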
GLA inh pH 4.5 = qHTS Assay for Inhibitors of Human alpha-Galactosidase at pH 4.5 | purified enzyme, 4-MU-alpha-Gal fluorescence, pH 4.5 | activity change, negative = inhibition, % at 105 µM | 230,000 tested, under 10 active | AID 1467, 2008;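 note: 0% = full activity with enzyme and -100% = basal without enzyme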
GAA inh = qHTS Assay for Inhibitors of Human alpha-Glucosidase as a Potential Chaperone Treatment of Pompe Disease. Lysosomal alpha-glucosidase (Homo sapiens), P10253. purified human GAA, 4-MU-alpha-glucoside fluorescence. Potency, µM (titrated, usually from 76.9 µM), for inactives: top-dose activity change, negative = inhibition, actives largely listed as inhibitors. 0.005% of 200,000 active. AID 1466, 2008;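 note: potency is the fitted concentration of half-maximal effect; plate controls were uninhibited enzyme wells for no effect and no-enzyme background for full effect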
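Human enzyme at 4 nM with 400 uM 4-methylumbelliferyl-alpha-D-pyranoside, citrate/phosphate buffer pH 5.0, 0.005% Tween-20, 20 min at room temperature. Compounds up to 77 uM. 4-MU fluorescence (Ex 365/Em 440) read after NaOH/glycine stop; AC50 from Hill fit.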
Starred values were filed as active, the others as inactive; ? = inconclusive; · = not tested or not shown; [ ] = another dose, or the depositor's remark. In the library only some 0.41% were active in any assay of this set; here they are far more common. Calls come from the whole dose curve; as a rule, active = well fitted curve in the direction sought with a large enough effect; inconclusive = small, poorly fitted or top-dose-only effect, or another doubt; inactive = no such curve, though single readings can be large; an effect the other way counts as inactive or inconclusive.

SMILES	GAA glycogen	GLA spleen mod	N370S GC mod	aGlu spleen mod	GLA inh pH 4.5	GAA inh
C=CCc1ccc(O)c(-c2ccc(O)c(CC=C)c2)c1	35µM*	-20%	-10%	-11%	-3	·
COc1cc(C(=O)NNc2nc3cc4c(cc3s2)OCO4)cc(OC)c1OC	25µM*	-2%	3%	1%	1	-5%[15.4 µM]
CCOc1cc(/C=C/c2cc(C(F)(F)F)[nH]c(=O)n2)ccc1O	7.9µM*	3%	-16%	-5%	-10	-9%
O=C(O)c1cc(C(=O)O)c(C(=O)N(Cc2cccc(Oc3ccccc3)c2)[C@H]2CCCc3ccccc32)cc1C(=O)O	·	7%	-2%	-8%	·	·
Nc1ncc(-c2ccccc2)c(-c2ccc(O)cc2O)n1	3%	·	14µM*	·	·	·
C=CCCCCCCCCCBr	·	22%	-6%	4%	·	·
O=C(O)c1cccc(-c2ccc(/C=N/Nc3nn[nH]n3)o2)c1	1.8µM*	1%	-2%	-8%	-21	-8%
O=C(NCc1cccnc1)NC1(C(F)(F)F)Oc2ccccc2O1	25µM*	?	-6%	-5%	2	-11%
CC(=O)c1ccc(N2CCN(S(=O)(=O)c3ccc4c(c3)CC(=O)N4)CC2)cc1	0.52µM*	·	-12%	·	·	·
COc1cc(CNc2ccc(N3CCOCC3)cc2)cc(Br)c1OC	45µM*	2%	-10%	-20%	-2	3%
Cc1ccc2nc(-c3ccc(C)o3)c(Nc3ccc4c(c3)OCCO4)n2c1	6.3µM*	·	·	·	·	·
CC1CCc2c(nc3ncnn3c2NCCc2ccccc2F)C1 (configuration not stated)	4µM*	-12%	-28%	2%	-5	10%
COc1cccc([C@@H]2Oc3ccc(Br)cc3C(=O)[C@H]2OC(=O)NS(=O)(=O)c2ccc(F)cc2)c1	·	7%	6%	-3%	-3	·
Oc1cccc(/C=N/N2CCN(c3ccccn3)CC2)c1	?	0%	1%	0%	-7	·
CN1C(=O)/C(=C/c2ccc(O)c([N+](=O)[O-])c2)NC1=S	4%	-6%	-9%	-5%	-2	-2%
Cc1cc(C(F)(F)F)nn1CC(=O)NNC(=S)Nc1ccc(Cl)cc1	-5%	6%	1%	1%	6	-4%
O=C(NCc1ccccc1)[C@]1(C(F)(F)F)C[C@H](CCCO)CCCO1	·	-5%	-7%	-1%	·	·
COc1cc(C2NC(=O)NC(C)=C2C(=O)OCc2ccc(C)cc2)cc(OC)c1OC (configuration not stated)	6%[76.3 µM]	·	-15%	·	·	·
Cc1nc2nc(NC(=O)C(C)(C)C)[nH]n2c(=O)c1Cc1ccccc1	-2%[76.3 µM]	·	·	·	·	·
COCCCNC(=S)N/N=C/c1ccc(OC)cc1	-26%	-10%	5%	7%	-4	5%
CC[C@H](C)Cc1cn([C@@H](CCCN=C(NC(=O)OC(C)(C)C)NC(=O)OC(C)(C)C)C(=O)NCCCCCCCCCCC(=O)N2CCN(C(=O)OC(C)(C)C)CC2)nn1	·	·	16µM*	·	·	·
CC(C)(C)C(=O)Nc1sc(-c2ccccc2)cc1C(=O)O	5%	-6%	0%	-2%	0	·
CC1N(C)c2cccc3cccc(c23)N1C	12µM*	9%	1%	4%	3	5%
N#CCCn1cnc2c1NC=NC2Cl (configuration not stated)	·	-10%	0%	-10%	11	·
Cc1c(O)ccc(/C=N/Nc2nc(-c3cccnc3)nc3ccccc23)c1O	35µM*	-10%	?	-7%	-1	-12%
SMILES	GAA glycogen	GLA spleen mod	N370S GC mod	aGlu spleen mod	GLA inh pH 4.5	GAA inh
CC(=O)c1ccc(NC(=O)COc2ccccc2-c2nc(C)no2)cc1	7.1µM*	·	·	·	·	·
NC(N)=NCCC[C@@H](N)C(=O)NCC(=O)N[C@@H](CC(=O)O)C(=O)N[C@@H](Cc1c[nH]c2ccccc12)C(=O)O	·	3%	-6%	5%	·	·
CC#CC[N+](C)(C)CCCCCCCCCC	17%	9%	16µM*	-6%	-6	·
O=C(Nc1ccc(F)cc1)N1CCOCC1	8%	-6%	1%	-13%	-1	-5%
O=[N+]([O-])c1cc(C(F)(F)F)ccc1NCCc1c[nH]c2ccc(O)cc12	9.9µM*	1%	13%	-6%	-17	-8%
CCOC(=O)/C=C/C(=O)OCC(=O)Nc1ccc(Cl)cn1	4%	-21%	3%	-1%	-8	3%
COc1cccc(CNc2ccc3[nH]c(=O)[nH]c3c2)c1OCc1ccccc1F	28µM*	·	9%	·	·	·
O=C1CC(N(O)c2ccccc2)C(=O)N1c1ccc(Cl)c(Cl)c1 (configuration not stated)	?	2%	7%	-9%	-1	·
CC(=O)c1ccc(N2CCN(c3ccc(C(N)=O)cc3[N+](=O)[O-])CC2)cc1	-3%	13%	-16%	4%	-2	6%
O=C(O)c1ccccc1C(=O)NNc1ccc(Cl)cc1	11µM*	-6%	-8%	-8%	10	3%
Cc1cc(NC(=O)CCS(=O)(=O)c2ccc3c(c2)NC(=O)C(C)S3)ccc1Br (configuration not stated)	·	·	8.9µM*	·	·	·
Nc1cc(C(=O)O)ccc1Nc1ccccc1	12µM*	18%	13%	3%	14	?
COc1ccc(-c2coc3cc(O)cc(O)c3c2=O)cc1	-6%	-7%	?	-4%	3	-1%[15.4 µM]
CCCCC(=O)NC(Nc1sc2c(c1C(N)=O)CCCC2)(C(=O)OCC)C(F)(F)F (configuration not stated)	?	0%	2%	-1%	-16	-4%
C=CC[n+]1c(-c2ccc(OC)c(OC)c2)csc1NNC(=O)Nc1ccccc1	32µM*	5%	-3%	5%	0	-4%
Cc1cccc(NC(=S)N(CCCN2CCOCC2)Cc2ccccn2)c1	5%	0%	?	-2%	2	-6%
Cc1cccc(Nc2nc(-c3ccc(O)cc3O)cs2)n1	40µM*	·	-1%	·	·	·
COc1ccc2c(Cl)c(C(=O)NN)sc2c1	16µM*	0%	7%	-7%	2	-1%
